# Laboratory results from PubChem BioAssay (NCATS).
# Where “and” joins values, the source holds several entries; their conditions need not be identical. Equal values may be shown once. A number with no mark means an inactive call. Inconclusive results are not listed. A call without a number means that no potency is given here. Calls of active or inactive are those of the source. Unless noted, calls follow the shape of the full dose curve.
# Legend:
# [1] = target: Cytochrome P450 3A4 (Homo sapiens) (UniProt P08684); assay: qHTS Assay for Activators of Cytochrome P450 3A4 (AID 885; active = well fitted curve in the direction sought with a large enough effect; an effect the other way counts as inactive or inconclusive; also: nearly all actives have a fitted effect of over 65% in size)
# Cytochrome P450 3A4 (Homo sapiens), sequence (P08684 whole entry, looked up): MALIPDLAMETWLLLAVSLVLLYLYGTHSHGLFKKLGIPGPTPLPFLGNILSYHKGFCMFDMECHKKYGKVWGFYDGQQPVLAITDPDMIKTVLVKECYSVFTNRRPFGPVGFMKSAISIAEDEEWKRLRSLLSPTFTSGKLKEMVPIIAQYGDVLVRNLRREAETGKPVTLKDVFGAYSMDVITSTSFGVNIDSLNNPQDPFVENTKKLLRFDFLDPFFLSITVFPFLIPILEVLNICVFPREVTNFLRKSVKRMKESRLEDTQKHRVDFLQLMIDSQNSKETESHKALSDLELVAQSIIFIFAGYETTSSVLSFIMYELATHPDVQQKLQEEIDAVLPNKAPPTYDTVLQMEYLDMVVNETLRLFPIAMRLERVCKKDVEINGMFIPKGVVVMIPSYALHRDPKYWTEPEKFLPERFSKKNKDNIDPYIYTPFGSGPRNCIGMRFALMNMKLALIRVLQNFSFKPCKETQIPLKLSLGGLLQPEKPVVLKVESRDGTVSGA
# Procedure, shortened: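 Luminescent readout of luciferin formed from 25 uM Luciferin-PPXE (KM level) by 20 nM CYP3A4 in 200 mM KPO4, with 60 min NADPH-driven reaction at room temperature after 10 min compound exposure. Ketoconazole (57 uM) defined 100% inhibition.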
# [2] = target: Bile acid receptor (Homo sapiens) (UniProt Q96RI1); assay: qHTS assay for small molecule antagonists of farnesoid X receptor signaling (AID 588526)
# Bile acid receptor (Homo sapiens), sequence (Q96RI1 whole entry, looked up): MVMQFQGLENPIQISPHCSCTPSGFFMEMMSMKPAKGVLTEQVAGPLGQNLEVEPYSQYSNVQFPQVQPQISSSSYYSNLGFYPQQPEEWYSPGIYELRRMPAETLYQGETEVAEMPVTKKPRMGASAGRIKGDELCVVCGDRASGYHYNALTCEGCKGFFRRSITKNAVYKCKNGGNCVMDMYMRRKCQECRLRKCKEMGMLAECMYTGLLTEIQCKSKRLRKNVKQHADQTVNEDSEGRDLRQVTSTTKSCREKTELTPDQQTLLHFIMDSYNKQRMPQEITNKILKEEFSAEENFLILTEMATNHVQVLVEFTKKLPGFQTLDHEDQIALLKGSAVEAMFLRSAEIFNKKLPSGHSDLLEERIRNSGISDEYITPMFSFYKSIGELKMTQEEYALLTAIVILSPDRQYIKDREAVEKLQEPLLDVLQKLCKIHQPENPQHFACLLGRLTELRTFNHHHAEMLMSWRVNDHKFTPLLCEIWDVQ
# Procedure, shortened: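 Antagonist mode: titrated compounds tested against chenodeoxycholic acid stimulation (normalized to 50 uM CDCA and DMSO) in GeneBLAzer HEK293T cells for 16 h. Beta-lactamase read by CCF4 fluorescence; IC50 from Hill fits.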
# [3] = target: Androgen receptor (Homo sapiens) (UniProt P10275); assay: qHTS assay for small molecule agonists of androgen receptor signaling (AID 588515; active = well fitted curve in the direction sought with a large enough effect in the signal ratio, with a control signal flat; the % refers to the signal ratio); settings: AR-UAS-bla HEK293, beta-lactamase ratio, agonist 16 h; active compounds read high
# Androgen receptor (Homo sapiens), sequence (P10275 whole entry, looked up): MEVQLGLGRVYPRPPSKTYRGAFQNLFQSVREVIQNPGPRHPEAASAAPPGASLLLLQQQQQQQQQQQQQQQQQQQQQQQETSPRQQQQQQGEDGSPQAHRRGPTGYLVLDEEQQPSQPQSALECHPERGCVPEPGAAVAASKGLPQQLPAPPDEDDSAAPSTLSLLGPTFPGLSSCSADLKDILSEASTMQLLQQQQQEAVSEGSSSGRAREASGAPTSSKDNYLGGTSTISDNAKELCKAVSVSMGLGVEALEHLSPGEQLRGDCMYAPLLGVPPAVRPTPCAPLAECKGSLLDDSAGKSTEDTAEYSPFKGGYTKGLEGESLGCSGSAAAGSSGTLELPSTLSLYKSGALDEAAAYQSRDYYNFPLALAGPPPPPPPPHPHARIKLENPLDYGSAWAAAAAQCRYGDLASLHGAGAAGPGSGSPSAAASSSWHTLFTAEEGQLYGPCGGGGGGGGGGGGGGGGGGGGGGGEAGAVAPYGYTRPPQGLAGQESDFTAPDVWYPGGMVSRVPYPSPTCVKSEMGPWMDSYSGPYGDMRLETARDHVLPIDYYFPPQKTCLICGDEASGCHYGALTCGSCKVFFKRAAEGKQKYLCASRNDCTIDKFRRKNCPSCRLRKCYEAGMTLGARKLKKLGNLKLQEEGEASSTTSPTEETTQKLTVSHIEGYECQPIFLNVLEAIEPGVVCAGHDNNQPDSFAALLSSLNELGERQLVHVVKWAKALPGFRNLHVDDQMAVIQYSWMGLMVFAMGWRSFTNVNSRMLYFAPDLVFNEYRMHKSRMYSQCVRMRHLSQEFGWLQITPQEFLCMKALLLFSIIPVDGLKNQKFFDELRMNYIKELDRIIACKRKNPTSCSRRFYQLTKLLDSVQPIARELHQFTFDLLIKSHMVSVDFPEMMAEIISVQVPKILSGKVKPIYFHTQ
# Procedure, shortened: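 Stimulation of an AR-responsive β-lactamase reporter in GripTite HEK293 cells was measured after 16 h compound exposure at 37 °C, via CCF4 fluorescence after 2 h RT. EC50 from Hill fits, normalized to R1881 at 30 nM.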
# [4] = target: Androgen receptor (Homo sapiens) (UniProt P10275); assay: qHTS assay for small molecule antagonists of androgen receptor signaling (AID 588516; active = well fitted curve in the direction sought with a large enough effect in the signal ratio, with a control signal flat, not every such curve was filed as active; the % refers to the signal ratio)
# Procedure, shortened: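 AR-UAS-bla GripTite HEK 293 cells (2000/well) treated with compound titrations plus 10 nM R1881 for 16 h at 37C. Beta-lactamase read by CCF4 FRET (460/530 nm); IC50 from Hill fits, normalized to R1881 and DMSO control wells.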
# [5] = target: Estrogen receptor (Homo sapiens) (UniProt P03372); assay: qHTS assay for small molecule agonists of estrogen receptor alpha signaling (AID 588514); also: nearly all actives have a fitted effect of over 70% in size
# Estrogen receptor (Homo sapiens), sequence (P03372 whole entry, looked up): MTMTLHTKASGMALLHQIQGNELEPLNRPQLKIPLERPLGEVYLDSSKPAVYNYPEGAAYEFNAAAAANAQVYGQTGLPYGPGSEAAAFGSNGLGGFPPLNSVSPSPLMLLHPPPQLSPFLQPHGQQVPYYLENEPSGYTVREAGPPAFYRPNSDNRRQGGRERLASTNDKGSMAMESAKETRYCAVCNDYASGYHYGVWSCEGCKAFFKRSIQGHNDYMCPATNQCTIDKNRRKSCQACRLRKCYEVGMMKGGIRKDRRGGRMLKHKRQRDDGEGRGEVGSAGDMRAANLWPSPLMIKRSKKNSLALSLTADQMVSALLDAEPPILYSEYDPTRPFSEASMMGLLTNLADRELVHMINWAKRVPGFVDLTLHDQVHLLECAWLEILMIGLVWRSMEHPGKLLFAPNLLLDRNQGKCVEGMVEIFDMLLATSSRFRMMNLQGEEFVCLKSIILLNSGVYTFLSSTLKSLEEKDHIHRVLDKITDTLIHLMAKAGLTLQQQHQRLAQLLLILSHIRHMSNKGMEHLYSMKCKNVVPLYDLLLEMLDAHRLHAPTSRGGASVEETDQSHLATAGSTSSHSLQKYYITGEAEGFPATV
# Procedure, shortened: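 Efficacy is expressed against 20 nM 17-beta-estradiol (100%) and DMSO basal (0%); EC50 from Hill equation. Assay: beta-lactamase reporter in ER-alpha-UAS-bla HEK 293 cells, 18 h compound incubation, CCF4 detection.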
# [6] = qHTS assay to identify small molecules that stimulate interleukin-8 (IL-8) secretion (AID 651758; active = well fitted activation curve with a large enough effect in the signal ratio; the % refers to the signal ratio)
# Procedure, shortened: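 Compounds are added to THP-1 cells (2000 per well) and left 16 hrs at 37 C. A labeled anti-IL-8 antibody pair is then added, and IL-8 secretion is measured by time-resolved FRET after 1-3 hrs at room temperature.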
# [7] = Confirmation and Secondary Assay for Modulators of Hemoglobin Beta Chain Splicing at IVS2 654 locus (AID 910; active = well fitted curve in the direction sought with a large enough effect; an effect the other way counts as inactive or inconclusive;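 also: HeLa cells stably carrying EGFP split by mutant beta-globin IVS2-654 intron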)
# Procedure, shortened: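 HeLa cells stably expressing EGFP interrupted by β-globin IVS2-654 intron, seeded overnight in Opti-MEM/2% FCS, then treated 2 days at 37 °C. Restored splicing read as total peak GFP intensity per well by laser scanning cytometry (488 nm excitation, 500–520 nm emission); 500 nM antisense PNA as control.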
# [8] = Confirmation and Secondary Assay for Modulators of Hemoglobin Beta Chain Splicing at IVS2 705 locus (AID 930; active = well fitted curve in the direction sought with a large enough effect; an effect the other way counts as inactive or inconclusive;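 also: HeLa cells stably expressing the EGFP-705 splicing reporter; GFP fluorescence per well restored by corrected splicing of the IVS2-705 intron in EGFP; series mostly up to about 46 µM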)
# Procedure, shortened: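 Read-out: total peak GFP fluorescence per well (488 nm excitation, 500-520 nm emission) by laser-scanning cytometry. Cells: HeLa EGFP-705 splicing reporter, 2 days compound exposure in Optimem/2% FCS.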
# [9] = target: Ubiquitin carboxyl-terminal hydrolase 1 (Homo sapiens) (UniProt O94782); assay: Inhibitors of USP1/UAF1: Pilot qHTS (AID 504865; active = well fitted curve in the direction sought with a large enough effect; an effect the other way counts as inactive or inconclusive;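 also: rhodamine fluorescence freed from ubiquitin-rhodamine substrate followed over time; top concentration of the series differs between compounds; nearly all actives have a fitted effect of over 35% in size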)
# Ubiquitin carboxyl-terminal hydrolase 1 (Homo sapiens), sequence (O94782 whole entry, looked up): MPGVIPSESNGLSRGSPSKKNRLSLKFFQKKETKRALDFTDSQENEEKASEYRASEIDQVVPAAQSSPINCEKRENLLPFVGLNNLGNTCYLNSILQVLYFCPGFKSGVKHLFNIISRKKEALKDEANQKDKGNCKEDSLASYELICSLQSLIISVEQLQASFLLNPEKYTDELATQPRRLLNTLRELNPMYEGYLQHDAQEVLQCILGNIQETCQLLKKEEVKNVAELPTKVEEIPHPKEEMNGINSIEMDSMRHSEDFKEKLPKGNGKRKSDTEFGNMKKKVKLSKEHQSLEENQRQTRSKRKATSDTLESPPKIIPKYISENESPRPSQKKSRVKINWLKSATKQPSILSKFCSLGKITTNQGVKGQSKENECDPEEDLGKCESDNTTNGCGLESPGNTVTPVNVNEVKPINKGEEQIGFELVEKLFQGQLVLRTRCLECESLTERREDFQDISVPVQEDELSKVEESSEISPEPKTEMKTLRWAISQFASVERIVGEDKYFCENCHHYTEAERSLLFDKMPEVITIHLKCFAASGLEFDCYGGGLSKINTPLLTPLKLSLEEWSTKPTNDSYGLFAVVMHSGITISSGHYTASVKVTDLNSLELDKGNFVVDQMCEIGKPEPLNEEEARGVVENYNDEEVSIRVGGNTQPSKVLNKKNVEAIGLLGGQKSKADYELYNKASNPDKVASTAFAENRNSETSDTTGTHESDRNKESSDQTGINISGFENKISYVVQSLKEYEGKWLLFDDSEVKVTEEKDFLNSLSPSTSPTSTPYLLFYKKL
# Procedure, shortened: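 USP1/UAF1 complex at 1 nM preincubated 15 min at room temperature with compound, then Ub-Rho substrate added at 150 nM final. Fluorescence (480/540 nm) read kinetically in 50 mM HEPES pH 7.8, 0.5 mM EDTA, 1 mM TCEP, 0.1 mg/ml BSA, 0.01% Tween-20.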
# [10] = test system: HIV-1 nucleocapsid protein NCp7 (binding to TG oligonucleotide); assay: HIV Nucleocapsid (AID 346; call rule not given here;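 also: potency is read from the fitted curve at half-maximal effect; potency is for inhibitors that block NC binding and lower polarization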); settings: HIV-1 NC / fluorescein-TGTGTGTG probe, fluorescence polarization
# Procedure, shortened: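 Fluorescence polarization binding of 100 nM HIV-1 NC to 10 nM fluorescein-labelled TG4xF oligonucleotide. Buffer was Hepes pH 7.5 with 250mM NaCl, 1uM ZnCl2, TCEP and 2-mercaptoethanol. Compounds were incubated 1 hr at room temperature before the read.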
structure (smiles),measurement,setting,value
Nc1ccc(-c2ccc(N)cc2)cc1,Potency,[1],inactive
CN(C)N=O,outcome,[2],inactive
O=c1ccc(=O)[nH][nH]1,activation,[3],2.82% and 4.44%
same,outcome,[4],inactive
same,outcome,[2],inactive
Clc1cc(Cl)c(Cl)c(Cl)c1,Potency,[5],inactive
same,Potency,[6],inactive
CC(C)(C)c1ccccc1O,Potency,[6],inactive
CN(C)C(=O)Nc1cccc(C(F)(F)F)c1,Potency,[6],inactive
O=C(Cc1ccccc1)OCc1ccccc1,Potency,[5],inactive
same,outcome,[2],inactive
same,Potency,[6],inactive
ClC(Br)Br,outcome,[2],inactive
same,Potency,[6],inactive
c1ccc(NNc2ccccc2)cc1,outcome,[2],inactive
same,Potency,[6],inactive
Cc1ccc2c(c1N)C(=O)c1ccccc1C2=O,Potency,[1],inactive
same,outcome,[2],inactive
O=NN1CCCCC1,activation,[3],6.11%
same,outcome,[4],inactive
same,Potency,[6],inactive
CC(C)Br,Potency,[5],inactive
same,outcome,[2],inactive
same,Potency,[6],inactive
CC(C)(OOC(C)(C)c1ccccc1)c1ccccc1,activation,[3],9.96%
same,outcome,[4],inactive
same,outcome,[2],inactive
CCCCC(=O)Cl,outcome,[2],inactive
CCOC(=O)C1OC1(C)c1ccccc1 (stereo not drawn),Potency,[6],inactive
BrCC(Br)C1CCC(Br)C(Br)C1 (stereo not drawn),activation,[3],1.31%
same,outcome,[4],inactive
ClCCOCCCl,outcome,[2],inactive
Oc1ccc(Cl)c(Cl)c1Cl,Potency,[1],inactive
same,outcome,[2],inactive
same,Potency,[6],inactive
Cc1ccc(N)cc1C,outcome,[2],inactive
CC12CC1(C)C(=O)N(c1cc(Cl)cc(Cl)c1)C2=O (stereo not drawn),activation,[3],-2.56% and 15.9%
CCCCNC(=O)n1c(NC(=O)OC)nc2ccccc21,Potency,[5],inactive
same,activation,[3],-8.05%
CCCCC#N,Potency,[5],inactive
c1ccc(C2CO2)cc1 (stereo not drawn),Potency,[6],inactive
COc1ccc(C=O)cc1,Potency,[5],inactive
same,Potency,[6],inactive
CC(C)CON=O,Potency,[5],inactive
Cc1coc2c1CCC(C)C2 (stereo not drawn),Potency,[6],inactive
ClCC(Br)CBr (stereo not drawn),Potency,[5],inactive
ClCCCCl,outcome,[2],inactive
Nc1ccc(Oc2ccc(N)cc2)cc1,Potency,[1],inactive
same,Potency,[6],inactive
CC(C)(Cl)[N+](=O)[O-],outcome,[2],inactive
CC(C#N)CCC#N (stereo not drawn),Potency,[5],inactive
same,Potency,[6],inactive
CNC(=O)O/N=C/C(C)(C)S(C)=O (stereo not drawn),Potency,[5],inactive
same,outcome,[2],inactive
same,Potency,[6],inactive
COC(=O)Nc1nc2ccccc2[nH]1,activation,[3],10.4% and 9.09%
O=C(O)CBr,Potency,[6],inactive
CC(C)OS(C)(=O)=O,Potency,[5],inactive
same,outcome,[2],inactive
same,Potency,[6],inactive
O=[N+]([O-])/C=C/c1ccccc1,outcome,[2],inactive
Oc1cccc(Cl)c1Cl,Potency,[5],inactive
CCCCCOC(=O)c1ccccc1C(=O)OCCCCC,Potency,[1],inactive
same,Potency,[6],inactive
O=[N+]([O-])c1cc(Cl)c(Cl)c(Cl)c1,Potency,[5],inactive
same,outcome,[2],inactive
CCCC[N+](=O)[O-],Potency,[5],inactive
same,outcome,[2],inactive
Cc1ccc(OP(=O)(Oc2ccc(C)cc2)Oc2ccc(C)cc2)cc1,Potency,[1],inactive
ClC(Cl)Br,Potency,[5],inactive
CCSC(=O)N1CCCCCC1,Potency,[5],inactive
Cc1cc(N=Nc2ccccc2C)ccc1N,Potency,[1],inactive
same,activation,[3],-4.45%
same,outcome,[4],inactive
same,outcome,[2],inactive
same,Potency,[6],inactive
c1ccc(P(c2ccccc2)c2ccccc2)cc1,Potency,[5],inactive
Nc1c(Cl)cc([N+](=O)[O-])cc1Cl,Potency,[5],inactive
same,activation,[3],-19.7%
same,outcome,[2],inactive
Oc1c(Cl)c(Cl)cc(Cl)c1Cl,activation,[3],-20.1%
Nc1ccc(Cc2ccc(N)c(Cl)c2)cc1Cl,Potency,[1],inactive
same,Potency,[5],inactive
c1ccc(N=NNc2ccccc2)cc1,Potency,[5],inactive
COP(=S)(OC)SCn1nnc2ccccc2c1=O,Potency,[1],inactive
same,outcome,[7],inactive
same,outcome,[8],inactive
same,Potency,[9],inactive
same,Potency,[5],inactive
same,activation,[3],-9.55% and -1.17%
O=C(O)c1cccc(Cl)c1,Potency,[5],inactive
same,outcome,[2],inactive
same,Potency,[6],inactive
N#CC(Cl)(Cl)Cl,activation,[3],-3.49%
same,outcome,[4],inactive
same,outcome,[2],inactive
O=[N+]([O-])c1c(Cl)c(Cl)c(Cl)c(Cl)c1Cl,Potency,[5],inactive
same,activation,[3],15.3% and 4.1%
same,outcome,[4],inactive
CCCCC(CC)COC(=O)c1ccc(C(=O)OCC(CC)CCCC)c(C(=O)OCC(CC)CCCC)c1 (stereo not drawn),activation,[3],-4.73%
CCN(N=O)C(N)=O,Potency,[5],inactive
same,outcome,[2],inactive
C=CCCC#N,Potency,[5],inactive
same,outcome,[2],inactive
O=C(O)C(Br)Br,Potency,[5],inactive
same,outcome,[2],inactive
Nc1cc(Cl)cc(C(=O)O)c1Cl,Potency,[1],inactive
C(CCOCC1CO1)COCC1CO1 (stereo not drawn),Potency,[5],inactive
same,outcome,[2],inactive
CN(C)c1ccc(N)cc1,Potency,[1],inactive
same,activation,[3],-5.02%
CN(C)c1ccc(N(C)C)cc1,outcome,[2],inactive
O=[N+]([O-])c1ccccc1CCl,Potency,[5],inactive
same,outcome,[2],inactive
Cc1cc(C)cc(OP(=O)(Oc2cc(C)cc(C)c2)Oc2cc(C)cc(C)c2)c1,Potency,[1],inactive
CC(C)[N+](=O)[O-],outcome,[2],inactive
same,Potency,[6],inactive
ClC(Cl)(Cl)C(Cl)(Cl)Cl,Potency,[6],inactive
Nc1ccc(Cc2ccc(N)cc2)cc1,Potency,[1],inactive
same,outcome,[2],inactive
CC1CC(=O)O1 (stereo not drawn),outcome,[2],inactive
O=[N+]([O-])c1cccc2c([N+](=O)[O-])cccc12,activation,[3],1.43%
same,outcome,[4],inactive
same,Potency,[6],inactive
Nc1ccc(-c2ccc(N)c(Cl)c2)cc1Cl,Potency,[1],inactive
Cc1cnc[nH]1,activation,[3],-7.55%
same,outcome,[2],inactive
Nc1cccc(Cl)c1,Potency,[5],inactive
same,outcome,[2],inactive
O=C(O)C(Cl)Br (stereo not drawn),outcome,[2],inactive
c1ccoc1,outcome,[2],inactive
N#CCBr,Potency,[5],inactive
same,outcome,[2],inactive
CCBr,Potency,[5],inactive
Oc1cc(Cl)c(Cl)c(Cl)c1Cl,Potency,[1],inactive
CCOC(=O)CC(SP(=O)(OC)OC)C(=O)OCC (stereo not drawn),Potency,[1],inactive
same,outcome,[2],inactive
ClCCOCOCCCl,outcome,[2],inactive
OCCOCCO,Potency,[5],inactive
same,Potency,[6],inactive
O=[N+]([O-])c1cccc(O)c1,outcome,[2],inactive
same,Potency,[6],inactive
Clc1cccc2ccccc12,Potency,[6],inactive
C=C(Cl)CSC(=S)N(CC)CC,Potency,[1],inactive
same,outcome,[2],inactive
O=[N+]([O-])c1cc(Cl)c(Cl)cc1Cl,Potency,[5],inactive
same,Potency,[6],inactive
Cl/C=C/CCl,Potency,[6],inactive
Brc1cccc(-c2ccccc2)c1,Potency,[5],inactive
same,outcome,[2],inactive
C=CCOCC1CO1 (stereo not drawn),outcome,[2],inactive
ClCCBr,Potency,[6],inactive
Oc1cc(Cl)cc(Cl)c1,Potency,[6],inactive
CCOP(=S)(OCC)Oc1nc(Cl)c(Cl)cc1Cl,Potency,[1],inactive
same,outcome,[7],inactive
same,outcome,[8],inactive
same,Potency,[5],inactive
same,activation,[3],5.31% and -6.07%
same,outcome,[4],inactive
same,outcome,[2],inactive
O=P(OCCCl)(OCCCl)OCCCl,outcome,[2],inactive
same,Potency,[6],inactive
C=COC(C)=O,Potency,[6],inactive
N#CC(O)c1ccccc1 (stereo not drawn),outcome,[2],inactive
same,Potency,[6],inactive
N#CCCC#N,Potency,[5],inactive
CN(C)c1ccc(N=Nc2ccccc2)cc1,outcome,[2],inactive
COc1cccc(Cn2c(=O)c(-c3cc(F)cc(F)c3)nc3cnc(N4CCNCC4)nc32)c1,Potency,[10],> 20 µM
